Source: PubChem BioAssay (Broad Institute)
Only some compounds are listed: those with a hit (about 2.9% of all), similar ones and a draw of the others.
PfHsp90 yeast 2 = reduces growth (ATP signal) of yeast expressing P. falciparum Hsp90; AID 504621; hit rate 0.32% among 310,000; S. cerevisiae expressing PfHsp90, BacTiter-Glo ATP, 48 h; yeast lacking PDR1 and PDR3 efflux regulators; inhibition, % at 9.4 µM;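 active = every replicate shows inhibition above about 80%, whatever the replicate mean, limit read from the data; inconclusive = mean inhibition reaches the set limit but some replicate falls short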;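 note: 0% = DMSO neutral controls and 100% = 20 µM radicicol positive controls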
NSD2 HMT inh = blocks human histone methyltransferase NSD2 | NSD2 peptide methylation, AlphaScreen, 120 min | inhibition, % at 12.5 µM | hit rate 0.54% among 310,000; in the data active = inhibition above about 50%
Glyco luc inh = blocks N-linked glycosylation in D54 reporter cells; hit rate 0.23% among 360,000; reporter increase, % at 12.5 µM; D54 ERlucT glycosylation luciferase reporter, 24 h; percent of 100 nM tunicamycin response;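 active = mean luciferase reporter signal, scaled so untreated is 0 and the glycosylation-blocking control 100, at or above a set limit in every replicate; inconclusive = mean reaches the limit but not every replicate does; inactive = mean below the limit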;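 note: luciferase carries N-glycosylation sites so blocking glycosylation raises the light; 0% = median of neutral control wells and 100% = median of 100 nM tunicamycin wells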
Wnt bcat act = Wnt/beta-catenin pathway activation. AID 743398. hit rate 1.2% among 300,000. Wnt/beta-catenin reporter cell assay, activator, plate reader. activation, % at 9.35 µM; in the data active = activation above about 30%, passing the limit was not always enough; inconclusive = no clear call, values can overlap the other calls;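 note: 0% = neutral control wells and 100% = positive control wells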
TRPM1 prom inh = reduces MITF-dependent TRPM1 promoter luciferase signal; hit rate 0.83% among 330,000; inhibition, % at 12.5 µM; SK-MEL-5 TRPM1 promoter luciferase, 24 h;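 active = mean inhibition across replicates of 60% or more, whatever share of single replicates reaches that level; inconclusive = some that reach 60%, reason not given; inactive = mean inhibition across replicates below 60%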
MITF TRPM1 HTS = increases MITF-driven TRPM1 promoter luciferase signal | SK-MEL-5 TRPM1-promoter luciferase, 24 h; % of positive control, neutral wells = 0 | activation, % at 12.5 µM | hit rate 0.75% among 300,000 | AID 588334;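 active = mean activation of at least 80% with every replicate also reaching 80%; inconclusive = mean reaches 80% but some replicate falls short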;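 note: 0% = neutral control wells and 100% = parthenolide positive control wells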
An asterisk follows results filed as active; ? = inconclusive; nt = not tested or not shown.

SMILES | PfHsp90 yeast 2 | NSD2 HMT inh | Glyco luc inh | Wnt bcat act | TRPM1 prom inh | MITF TRPM1 HTS
COc1ccc(-c2cc(C(F)(F)F)nc(S(C)(=O)=O)n2)cc1 | nt | nt | -4 | nt | 61* | nt
Nc1ccc2nc(-c3ccc(N)c(Cl)c3)[nH]c2c1 | 19 | 3 | -9 | nt | -29 | 31
CC(=O)N(C)c1ccc(N=NC2C(=O)N(C(N)=S)N=C2C)cc1 (stereo unspecified) | 25 | 5 | -9 | 52* | -26 | 29
O=C(NC(=S)Nc1ccccn1)c1ccc(-c2ccccc2)cc1 | 7 | -4 | -12 | -1 | -114 | 117*
O=C(NC1CCCCC1)C(c1ccnc2ccccc12)N1CCc2ccccc2C1 (stereo unspecified) | nt | nt | 2 | 3 | nt | nt
O=C(OCC(=O)N1CCCCC1)c1cccs1 | -17 | -1 | -1 | 5 | -81 | 83*
O=c1cc(CSc2nnc(-c3cccs3)o2)c2c(ccc3ccccc32)o1 | nt | 4 | nt | nt | nt | nt
N#Cc1ccc(C(=O)OCC(=O)N2CCN(C(=O)c3ccco3)CC2)cc1 | -38 | 1 | 2 | -2 | 6 | -3
O=[N+]([O-])c1ccc(NC(=S)NCCc2ccc(Cl)cc2)cc1 | 108* | nt | -8 | nt | 4 | -2
CCc1c2c(nc3ccc(OC(=O)N4CCC(N5CCCCC5)CC4)cc13)-c1cc3c(c(=O)n1C2)COC(=O)[C@]3(O)CC | -4 | nt | -7 | 11 | 51 | -49
CCOC(=O)c1cc(C)n(-c2ccc(Cl)cc2)c1C | 6 | 0 | -4 | 2 | 6 | -1
O=C1/C(=C\c2ccccc2)CN(C(=O)CCN2CCCCC2)C/C1=C/c1ccccc1 | 10 | nt | -20 | -6 | 109* | -109
Cc1cccc(C(=O)Nc2ccc3c(c2)ncn3C)c1 | -1 | 3 | -6 | 22 | -121 | 125*
Nc1ccc(C#Cc2ccc3c(=O)c4ccccc4oc3c2)cc1 | 11 | nt | -6 | 25 | -107 | 111*
CC(OC(=O)Cc1c(F)cccc1Cl)C(=O)NCCC1=CCCCC1 (stereo unspecified) | 5 | -2 | 2 | 0 | 5 | -3
COc1cc(-c2noc(C)c2/C=C/c2ccc(OC(C)=O)cc2)cc(OC)c1OC | -1 | nt | 27* | -18 | 28 | -26
Cc1ccc(C)c(NC(=S)N2CCN(c3ccccn3)CC2)c1 | 1 | -5 | 0 | -1 | 2 | nt
COc1ccc(NC(=O)Nc2ccc3nccnc3c2)cc1 | -9 | 2 | -2 | nt | -97 | 96*
N#C/C(=C/c1ccc(O)cc1)C(=O)NCc1ccc(Cl)cc1 | 103* | 5 | 2 | 0 | 11 | nt
CCOc1ccc(/C=N/NS(=O)(=O)c2ccc(C)cc2)cc1OC | 14 | -3 | -1 | 1 | -8 | 9
CN(/N=C/c1ccncc1)C1=NCCN1 | 12 | 0 | 1 | 4 | 1 | 1
CC(=O)c1cccc(-c2ccnc3c2CC(C(=O)NCc2ccco2)O3)c1 (stereo unspecified) | nt | -4 | 32* | -2 | nt | nt
CCCCCNCc1ccc(Cl)cc1 | nt | -4 | 3 | 1 | 3 | -2
Cc1nn(-c2ccccc2Cl)c(Cl)c1/C=N/Nc1nc2ccccc2s1 | -13 | 6 | -21 | -17 | 98* | -98
COc1ccc(NC(=O)c2cccc(NC(=O)c3ccco3)c2)cc1 | nt | 2 | nt | nt | nt | nt
SMILES | PfHsp90 yeast 2 | NSD2 HMT inh | Glyco luc inh | Wnt bcat act | TRPM1 prom inh | MITF TRPM1 HTS
CC1CCN(C(=O)CSc2nc3ccccc3s2)CC1 | 23 | 2 | -1 | 42* | -36 | 38
C(=N\Nc1nc2ccccc2[nH]1)/c1cccc2nccnc12 | -10 | -4 | -6 | 3 | -9 | nt
Cc1ccc(C(=O)Cn2nnc3ccccc32)cc1C | -11 | -2 | -7 | 47* | -100 | 110*
C=CCn1cccc(C(=O)Nc2ccc(SC)cc2)c1=O | -5 | 0 | -4 | 25 | -73 | 76
CC[C@H]1CN2CCc3cc(OC)c(OC)cc3C2C[C@@H]1C[C@H]1NCCc2cc(OC)c(OC)cc21 (stereo partly specified) | 15 | nt | -20 | -1 | 76* | -76
COc1ccc(C(CNS(=O)(=O)c2ccc(NC(C)=O)c(OC)c2)N2CCCCC2)cc1 (stereo unspecified) | 11 | 2 | 1 | 2 | -1 | 0
O=C(O)c1cccc(COc2ccc(CO)cc2Cl)c1 | 15 | 0 | -15 | 0 | 105* | -104
Nc1nc2c(ncn2[C@@H]2O[C@H](C(=O)NCCc3c[nH]c4ccccc34)[C@@H](O)[C@H]2O)c(=O)[nH]1 | nt | -2 | nt | -4 | nt | nt
O=C(COc1ccccc1CNCc1ccccc1)Nc1ccccc1 | nt | 2 | 47* | nt | -27 | 20
C[C@H](NC(=O)c1ncn(C)c1C(=O)N[C@@H](C)c1ccccc1)c1ccccc1 | -7 | nt | -1 | 0 | 15 | -13
CC(=O)N(C)c1ccc(OCC(O)Cn2c3ccc(Cl)cc3c3cc(Cl)ccc32)cc1 (stereo unspecified) | 98* | -2 | -4 | -13 | -3 | -1
CC(=O)Nc1ccc(-c2csc(NCc3ccco3)n2)cc1 | -32 | 6 | -1 | nt | -125 | 123*
CCOc1cc(C2Nc3ccccc3C(=O)N2c2ccccc2)c(Br)cc1OCC(=O)O (stereo unspecified) | -38 | -4 | 1 | nt | -7 | 6
CCCC(=O)NC1=C(Cl)C(=O)c2ccccc2C1=O | 146* | -1 | -3 | 4 | 101* | -101
O=C(Oc1ccc(-c2cnc3ccccc3n2)cc1)c1ccco1 | nt | -1 | -9 | 69* | -76 | ?
O=C(N/N=C/c1sc(=O)n(-c2ccccc2)c1Cl)c1ccccc1 | 10 | -1 | -12 | 75* | -64 | 60
Cc1ccsc1CCNC(=O)C1CCC(=O)N(CCc2cccc(F)c2)C1 (stereo unspecified) | 2 | -2 | 1 | 26 | -90 | 95*
CC(C)(C)c1ccc(C#C[C@@H]2C=C[C@H]3OC(=O)CC/C=C/CCC(=O)OC[C@H]3O2)cc1 | nt | 0 | nt | -4 | nt | nt
O=C(Nc1ccc2c(c1)OCO2)c1cnc(Cl)c(Cl)c1 | nt | -1 | -2 | -1 | -60 | 53
Cn1nc(C(F)(F)F)c(/C=N/OC(=O)c2ccccc2)c1SCc1ccc(Cl)cc1 | 5 | 2 | 73* | -3 | -13 | 15
Nc1nc(-c2ccc(F)cc2)cc(C(F)(F)F)n1 | nt | -1 | 2 | -2 | 15 | nt
CCCCOCCCNC(=O)C[C@H]1C[C@@]2(C(=O)OC)C(=C[C@H](C(C)(C)C)O[C@@H]2C)N(CCC2=CCCCC2)C1=O | nt | nt | nt | -11 | nt | nt
Cc1ccc(NC(=O)Nc2ccc3c(c2)OCO3)cc1F | -5 | -1 | -4 | 0 | -124 | 126*
Cc1ccnc(NC(=O)c2cccc(S(=O)(=O)N3CCCc4ccccc43)c2)c1 | nt | nt | -12 | 30 | -82 | 88*
CCOC(=O)c1cc(-c2nnc(-c3ccc(Cl)cc3)o2)c(C)nc1C | -14 | nt | 1 | -2 | -6 | 8
O=C(O)c1ccccc1C(=O)Nc1ccccc1 | -20 | 1 | 1 | -2 | 3 | nt
CC(C)NC(=O)c1cc(-c2cccs2)on1 | nt | 2 | -2 | 55* | -31 | nt
Cc1cc2c(ncn2C(C)C)c(N)c1C | -2 | 6 | 3 | nt | 10 | nt
O=[N+]([O-])c1ccc(C=NN2CCCCCC2)cc1 | nt | 5 | -8 | 60* | -46 | 41
COc1cc2c(cc1OC)[C@@H](NC(=O)c1ccncc1)[C@H](C)[C@H]2c1ccccc1 | nt | 3 | nt | 1 | nt | nt
